Laboratory results taken from PubChem BioAssay (NCI).
The panel holds about 79,000 compounds, 15% with a hit somewhere; the sample as a whole holds those more often. Unmarked numbers belong to inactive results. Activity calls are given as the source filed them. Cut-off read from the data, not from the text of the source: active = growth inhibition above about 70%; inactive = the rest.

Legend:
[1] = NCI Yeast Anticancer Drug Screen. Data for the rad52 strain (AID 147);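 note: 0% = growth of vehicle-treated control cultures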; conditions: S. cerevisiae rad52 mutant growth inhibition, hits give high values
Summary of the method: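 Screen used a yeast mutant impaired in DNA repair. After compound exposure, growth was measured. Values reflect inhibition compared with vehicle-treated cells.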

[2] = NCI Yeast Anticancer Drug Screen. Data for the wt1 strain (AID 149);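 note: 0% = growth of vehicle-treated wt1 cultures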; conditions: S. cerevisiae wt1 strain (SPY 50644) growth inhibition, hits give high values
Summary of the method: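 Each compound is tested on wt1 yeast and the loss of growth versus vehicle gives the inhibition value.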

[3] = NCI Yeast Anticancer Drug Screen. Data for the rad50EPP+ strain (AID 151);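 note: 0% = growth of vehicle-treated control cultures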; conditions: S. cerevisiae rad50 mutant strain, hits give high values
Summary of the method: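 Exposing the rad50EPP+ strain to each compound, growth was compared with vehicle-only cultures to give inhibition.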

[4] = NCI Yeast Anticancer Drug Screen. Data for the mgt1 strain (AID 153); conditions: S. cerevisiae mgt1 mutant growth inhibition, hits give high values
Summary of the method: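 Genetically defined yeast (mgt1) treated with compound; inhibition of growth expressed against vehicle-treated controls.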

[5] = NCI Yeast Anticancer Drug Screen. Data for the rad50 strain (AID 155);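 note: 0% = growth of vehicle-only cultures of the same strain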; conditions: S. cerevisiae rad50 strain growth inhibition, hits give high values
Summary of the method: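 Vehicle-treated cultures provide the reference for the growth inhibition reported for compound-exposed, repair-deficient yeast.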

[6] = NCI Yeast Anticancer Drug Screen. Data for the mec2-1 strain (AID 157); conditions: S. cerevisiae mec2-1 strain, hits give high values
Summary of the method: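 Readout is yeast growth inhibition, normalised to vehicle-treated controls, in the mec2-1 strain exposed to compound.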

[7] = NCI Yeast Anticancer Drug Screen. Data for the rad14 strain (AID 159);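 note: 0% = growth of vehicle-treated control cultures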; conditions: S. cerevisiae rad14 strain growth inhibition, hits give high values
Summary of the method: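 Inhibition of growth is reported for a repair-deficient yeast mutant following compound treatment, calculated relative to cultures that received vehicle.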

[8] = NCI Yeast Anticancer Drug Screen. Data for the sgs1 mgt1 strain (AID 161);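 note: 0% = growth of cultures given vehicle only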; conditions: S. cerevisiae sgs1 mgt1 strain, hits give high values
Summary of the method: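 Yeast cells carrying a defined DNA-repair defect were exposed to test compounds. Growth inhibition was measured relative to vehicle-treated controls.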

[9] = NCI Yeast Anticancer Drug Screen. Data for the CLN2oe strain (AID 163);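 note: 0% = growth of vehicle-only control cultures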; conditions: S. cerevisiae CLN2oe strain, hits give high values
Summary of the method: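 Values reflect how much compound exposure reduced yeast growth, referenced to vehicle-exposed cells. Assay organism is a strain with a defined genetic change affecting cell-cycle control.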

[10] = NCI Yeast Anticancer Drug Screen. Data for the cln2 rad14 strain (AID 165);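 note: 0% = growth equal to vehicle treated cultures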; conditions: S. cerevisiae cln2 rad14 strain, hits give high values
Summary of the method: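 Relative to vehicle controls, growth inhibition of compound-treated cln2 rad14 yeast was recorded.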

[11] = NCI Yeast Anticancer Drug Screen. Data for the bub3 strain (AID 167); conditions: S. cerevisiae bub3 mutant strain, hits give high values
Summary of the method: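 Mutant yeast screening strain plus compound; vehicle-treated cultures serve as the 0% inhibition reference.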

[12] = NCI Yeast Anticancer Drug Screen. Data for the wt2 strain (AID 169); conditions: S. cerevisiae wt2 strain growth inhibition, hits give high values
Summary of the method: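 Values express reduction in yeast growth under compound treatment, referenced to vehicle-treated cells.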

[13] = NCI Yeast Anticancer Drug Screen. Data for the sgs1 strain (AID 173);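 note: 0% = growth of vehicle-only control cultures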; conditions: S. cerevisiae sgs1 mutant, hits give high values
Summary of the method: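 Treat defined-mutant yeast with compound; measure growth; calculate inhibition relative to vehicle-treated cells.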

[14] = NCI Yeast Anticancer Drug Screen. Data for the mlh1 rad18 strain (AID 175); conditions: S. cerevisiae mlh1 rad18 strain growth inhibition, hits give high values
Summary of the method: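 Test agents were incubated with a yeast strain of defined genotype (DNA damage repair defect). Inhibition of growth was derived by comparison with vehicle-exposed cultures.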

[15] = NCI Yeast Anticancer Drug Screen. Data for the rad18 strain (AID 177); conditions: S. cerevisiae rad18 mutant growth inhibition, hits give high values
Summary of the method: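 A genetically defined yeast mutant impaired in DNA damage repair was treated with test compounds, then its growth was measured against cultures receiving vehicle alone.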

[16] = at 5.0 µM (retest, dose inferred, filed as 0.5)
[17] = at 50.0 µM (retest, dose inferred, filed as 5.0)

## CCC[CH2][Sn]([CH2]CCC)([CH2]CCC)/[C](=C/[Si](C)(C)c1ccccc1)c1ccc2c(c1)OCO2
[1]; at 1.2 µM
  growth inhibition: 11%
[1]; at 3.7 µM
  growth inhibition: 48%
[1]; at 11.0 µM
  growth inhibition: 92% (active)
[1]; at 33.0 µM
  growth inhibition: 90% (active)
[1]; at 100.0 µM
  growth inhibition: 87% (active)
[2]; at 1.2 µM
  growth inhibition: 3%
[2]; at 3.7 µM
  growth inhibition: 15%
[2]; at 11.0 µM
  growth inhibition: 94% (active)
[2]; at 33.0 µM
  growth inhibition: 92% (active)
[2]; at 100.0 µM
  growth inhibition: 89% (active)
[3]; at 1.2 µM
  growth inhibition: 6%
[3]; at 3.7 µM
  growth inhibition: 17%
[3]; at 11.0 µM
  growth inhibition: 33%
[3]; at 33.0 µM
  growth inhibition: 66%
[3]; at 100.0 µM
  growth inhibition: 74% (active)
[4]; at 1.2 µM
  growth inhibition: 0%
[4]; at 3.7 µM
  growth inhibition: 26%
[4]; at 11.0 µM
  growth inhibition: 95% (active)
[4]; at 33.0 µM
  growth inhibition: 92% (active)
[4]; at 100.0 µM
  growth inhibition: 93% (active)
[5]; at 1.2 µM
  growth inhibition: 13%
[5]; at 3.7 µM
  growth inhibition: 72% (active)
[5]; [16]
  growth inhibition: 67%
[5]; at 11.0 µM
  growth inhibition: 89% (active)
[5]; at 33.0 µM
  growth inhibition: 87% (active)
[5]; [17]
  growth inhibition: 67%
[5]; at 50.0 µM
  growth inhibition: 91.2% (active)
[5]; at 100.0 µM
  growth inhibition: 87% (active)
[6]; at 1.2 µM
  growth inhibition: -1%
[6]; at 3.7 µM
  growth inhibition: 17%
[6]; [16]
  growth inhibition: 27%
[6]; at 11.0 µM
  growth inhibition: 94% (active)
[6]; at 33.0 µM
  growth inhibition: 92% (active)
[6]; [17]
  growth inhibition: 27%
[6]; at 50.0 µM
  growth inhibition: 93.7% (active)
[6]; at 100.0 µM
  growth inhibition: 91% (active)
[7]; at 1.2 µM
  growth inhibition: 1%
[7]; at 3.7 µM
  growth inhibition: 24%
[7]; at 11.0 µM
  growth inhibition: 95% (active)
[7]; at 33.0 µM
  growth inhibition: 93% (active)
[7]; at 100.0 µM
  growth inhibition: 93% (active)
[8]; [16]
  growth inhibition: 75% (active)
[8]; [17]
  growth inhibition: 75% (active)
[8]; at 50.0 µM
  growth inhibition: 91.8% (active)
[9]; at 1.2 µM
  growth inhibition: -5%
[9]; at 3.7 µM
  growth inhibition: 4%
[9]; at 11.0 µM
  growth inhibition: 92% (active)
[9]; at 33.0 µM
  growth inhibition: 89% (active)
[9]; at 100.0 µM
  growth inhibition: 84% (active)
[10]; [16]
  growth inhibition: 7%
[10]; [17]
  growth inhibition: 7%
[10]; at 50.0 µM
  growth inhibition: 91.3% (active)
[11]; at 1.2 µM
  growth inhibition: -2%
[11]; at 3.7 µM
  growth inhibition: 10%
[11]; [16]
  growth inhibition: 14%
[11]; at 11.0 µM
  growth inhibition: 93% (active)
[11]; at 33.0 µM
  growth inhibition: 89% (active)
[11]; [17]
  growth inhibition: 14%
[11]; at 50.0 µM
  growth inhibition: 92% (active)
[11]; at 100.0 µM
  growth inhibition: 89% (active)
[12]; at 1.2 µM
  growth inhibition: 0%
[12]; at 3.7 µM
  growth inhibition: 35%
[12]; at 11.0 µM
  growth inhibition: 95% (active)
[12]; at 33.0 µM
  growth inhibition: 92% (active)
[12]; at 100.0 µM
  growth inhibition: 93% (active)
[13]; at 1.2 µM
  growth inhibition: 1%
[13]; at 3.7 µM
  growth inhibition: 44%
[13]; at 11.0 µM
  growth inhibition: 94% (active)
[13]; at 33.0 µM
  growth inhibition: 90% (active)
[13]; at 100.0 µM
  growth inhibition: 90% (active)
[14]; [16]
  growth inhibition: 44%
[14]; [17]
  growth inhibition: 44%
[14]; at 50.0 µM
  growth inhibition: 89% (active)
[15]; at 1.2 µM
  growth inhibition: 25%
[15]; at 3.7 µM
  growth inhibition: 82% (active)
[15]; at 11.0 µM
  growth inhibition: 92% (active)
[15]; at 33.0 µM
  growth inhibition: 86% (active)
[15]; at 100.0 µM
  growth inhibition: 88% (active)

## O=C(C#Cc1ccccc1)Nc1ccccc1
[1]; at 1.2 µM
  growth inhibition: -14%
[1]; at 3.7 µM
  growth inhibition: -11%
[1]; at 11.0 µM
  growth inhibition: -7%
[1]; at 33.0 µM
  growth inhibition: 23%
[1]; at 100.0 µM
  growth inhibition: 97% (active)
[2]; at 1.2 µM
  growth inhibition: -1%
[2]; at 3.7 µM
  growth inhibition: -10%
[2]; at 11.0 µM
  growth inhibition: -6%
[2]; at 33.0 µM
  growth inhibition: 6%
[2]; at 100.0 µM
  growth inhibition: 95% (active)
[3]; at 1.2 µM
  growth inhibition: -4%
[3]; at 3.7 µM
  growth inhibition: 4%
[3]; at 11.0 µM
  growth inhibition: 37%
[3]; at 33.0 µM
  growth inhibition: 70% (active)
[3]; at 100.0 µM
  growth inhibition: 92% (active)
[4]; at 1.2 µM
  growth inhibition: -5%
[4]; at 3.7 µM
  growth inhibition: -10%
[4]; at 11.0 µM
  growth inhibition: -4%
[4]; at 33.0 µM
  growth inhibition: 58%
[4]; at 100.0 µM
  growth inhibition: 97% (active)
[5]; at 1.2 µM
  growth inhibition: -20%
[5]; at 3.7 µM
  growth inhibition: -25%
[5]; [16]
  growth inhibition: -147%
[5]; at 11.0 µM
  growth inhibition: -17%
[5]; at 33.0 µM
  growth inhibition: 52%
[5]; [17]
  growth inhibition: 20%
[5]; at 50.0 µM
  growth inhibition: 45.8%
[5]; at 100.0 µM
  growth inhibition: 97% (active)
[6]; at 1.2 µM
  growth inhibition: -9%
[6]; at 3.7 µM
  growth inhibition: -7%
[6]; [16]
  growth inhibition: -48%
[6]; at 11.0 µM
  growth inhibition: -8%
[6]; at 33.0 µM
  growth inhibition: -2%
[6]; [17]
  growth inhibition: -29%
[6]; at 50.0 µM
  growth inhibition: 33.6%
[6]; at 100.0 µM
  growth inhibition: 80% (active)
[7]; at 1.2 µM
  growth inhibition: -3%
[7]; at 3.7 µM
  growth inhibition: -9%
[7]; at 11.0 µM
  growth inhibition: 4%
[7]; at 33.0 µM
  growth inhibition: 67%
[7]; at 100.0 µM
  growth inhibition: 97% (active)
[8]; [16]
  growth inhibition: -57%
[8]; [17]
  growth inhibition: 67%
[8]; at 50.0 µM
  growth inhibition: 64.7%
[9]; at 1.2 µM
  growth inhibition: -10%
[9]; at 3.7 µM
  growth inhibition: -13%
[9]; at 11.0 µM
  growth inhibition: -14%
[9]; at 33.0 µM
  growth inhibition: -5%
[9]; at 100.0 µM
  growth inhibition: 94% (active)
[10]; [16]
  growth inhibition: -64%
[10]; [17]
  growth inhibition: -42%
[10]; at 50.0 µM
  growth inhibition: -13.2%
[11]; at 1.2 µM
  growth inhibition: -10%
[11]; at 3.7 µM
  growth inhibition: -7%
[11]; [16]
  growth inhibition: -74%
[11]; at 11.0 µM
  growth inhibition: -7%
[11]; at 33.0 µM
  growth inhibition: 24%
[11]; [17]
  growth inhibition: -6%
[11]; at 50.0 µM
  growth inhibition: 15.4%
[11]; at 100.0 µM
  growth inhibition: 97% (active)
[12]; at 1.2 µM
  growth inhibition: -9%
[12]; at 3.7 µM
  growth inhibition: -4%
[12]; at 11.0 µM
  growth inhibition: 19%
[12]; at 33.0 µM
  growth inhibition: 90% (active)
[12]; at 100.0 µM
  growth inhibition: 99% (active)
[13]; at 1.2 µM
  growth inhibition: -9%
[13]; at 3.7 µM
  growth inhibition: -3%
[13]; at 11.0 µM
  growth inhibition: 33%
[13]; at 33.0 µM
  growth inhibition: 88% (active)
[13]; at 100.0 µM
  growth inhibition: 99% (active)
[14]; [16]
  growth inhibition: -149%
[14]; [17]
  growth inhibition: -10%
[14]; at 50.0 µM
  growth inhibition: 38.9%
[15]; at 1.2 µM
  growth inhibition: -9%
[15]; at 3.7 µM
  growth inhibition: -12%
[15]; at 11.0 µM
  growth inhibition: -9%
[15]; at 33.0 µM
  growth inhibition: 8%
[15]; at 100.0 µM
  growth inhibition: 94% (active)
